# Structures can show the parent of a compound that is named as a salt. ± gives the standard deviation of the averaged measurements.
# System: E. coli TESEC Mtb Alr
# Assay: growth (OD600 after 10 h); higher = more growth (less inhibition)
# Conditions: arabinose 10000000 nM; compound 0.1 mM; raw OD600 reference: median of DMSO wells […], cell-free background 0.052
# Method: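 TESEC Mtb Alr E. coli (ΔaraC ΔtolC ΔentC Δalr ΔdadX, arabinose-inducible Mtb Alr) or the Alr+ wild-type control strain, grown in defined M9-fructose medium without D-alanine in 96-well plates with Prestwick library compounds at 0.1 mM and 1% DMSO. Low Alr induction is 0.1 µM arabinose and high induction is 10 mM arabinose.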
row,SMILES,growth
1,O=C1c2ccccc2S(=O)(=O)N1CCCCN1CCN(c2ncccn2)CC1 [Ipsapirone],0.313 ± 0.012
2,COc1ccc(-c2cc(=S)ss2)cc1 [Anethole-trithione],0.369 ± 0.019
3,CCCc1nc2c(C)cc(-c3nc4ccccc4n3C)cc2n1Cc1ccc(-c2ccccc2C(=O)O)cc1 [Telmisartan],0.337 ± 0.018
4,CSc1ccc2c(c1)N(CCC1CCCCN1C)c1ccccc1S2 (centres undefined) [Thioridazine hydrochloride],0.05103 ± 0.00015
5,CCOC(=O)c1ccc(N)cc1 [Benzocaine],0.323 ± 0.018
6,Cc1cc2c(cc1S(N)(=O)=O)S(=O)(=O)CCC2 [Meticrane],0.254 ± 0.17
7,CC(C)COCC(CN(Cc1ccccc1)c1ccccc1)N1CCCC1 (centres undefined) [Bepridil hydrochloride],0.0512 ± 0.0012
8,NC[C@H]1O[C@H](O[C@H]2[C@H](O[C@@H]3O[C@H](CO)[C@@H](O)[C@H]3O)[C@@H](O)[C@H](N)C[C@@H]2N)[C@H](N)[C@@H](O)[C@@H]1O [Ribostamycin sulfate salt],0.366 ± 0.012
9,N=C(N)NS(=O)(=O)c1ccc(N)cc1 [Sulfaguanidine],0.383 ± 0.022
